Laboratory results: the supplement of paper PMC11732987, “Enantioselective OTUD7B fragment discovery through chemoproteomics screening and high-throughput optimisation” (Communications Chemistry, 2025)

Assays:
Assay in all cases: log2 ratio of Biotin-Ahx-Ub-VS probe labelling (fragment/DMSO); higher = less target engagement (more negative = stronger competition), active = hit call of the paper (q ≤ 0.05, log2 ratio ≤ -1)
Conditions in all cases: compound concentration: 200 uM; treatment time: 3 h
USP34 = USP34 (UniProt Q70CQ2)
USP34, sequence (Q70CQ2 whole entry, the tested form may be a part): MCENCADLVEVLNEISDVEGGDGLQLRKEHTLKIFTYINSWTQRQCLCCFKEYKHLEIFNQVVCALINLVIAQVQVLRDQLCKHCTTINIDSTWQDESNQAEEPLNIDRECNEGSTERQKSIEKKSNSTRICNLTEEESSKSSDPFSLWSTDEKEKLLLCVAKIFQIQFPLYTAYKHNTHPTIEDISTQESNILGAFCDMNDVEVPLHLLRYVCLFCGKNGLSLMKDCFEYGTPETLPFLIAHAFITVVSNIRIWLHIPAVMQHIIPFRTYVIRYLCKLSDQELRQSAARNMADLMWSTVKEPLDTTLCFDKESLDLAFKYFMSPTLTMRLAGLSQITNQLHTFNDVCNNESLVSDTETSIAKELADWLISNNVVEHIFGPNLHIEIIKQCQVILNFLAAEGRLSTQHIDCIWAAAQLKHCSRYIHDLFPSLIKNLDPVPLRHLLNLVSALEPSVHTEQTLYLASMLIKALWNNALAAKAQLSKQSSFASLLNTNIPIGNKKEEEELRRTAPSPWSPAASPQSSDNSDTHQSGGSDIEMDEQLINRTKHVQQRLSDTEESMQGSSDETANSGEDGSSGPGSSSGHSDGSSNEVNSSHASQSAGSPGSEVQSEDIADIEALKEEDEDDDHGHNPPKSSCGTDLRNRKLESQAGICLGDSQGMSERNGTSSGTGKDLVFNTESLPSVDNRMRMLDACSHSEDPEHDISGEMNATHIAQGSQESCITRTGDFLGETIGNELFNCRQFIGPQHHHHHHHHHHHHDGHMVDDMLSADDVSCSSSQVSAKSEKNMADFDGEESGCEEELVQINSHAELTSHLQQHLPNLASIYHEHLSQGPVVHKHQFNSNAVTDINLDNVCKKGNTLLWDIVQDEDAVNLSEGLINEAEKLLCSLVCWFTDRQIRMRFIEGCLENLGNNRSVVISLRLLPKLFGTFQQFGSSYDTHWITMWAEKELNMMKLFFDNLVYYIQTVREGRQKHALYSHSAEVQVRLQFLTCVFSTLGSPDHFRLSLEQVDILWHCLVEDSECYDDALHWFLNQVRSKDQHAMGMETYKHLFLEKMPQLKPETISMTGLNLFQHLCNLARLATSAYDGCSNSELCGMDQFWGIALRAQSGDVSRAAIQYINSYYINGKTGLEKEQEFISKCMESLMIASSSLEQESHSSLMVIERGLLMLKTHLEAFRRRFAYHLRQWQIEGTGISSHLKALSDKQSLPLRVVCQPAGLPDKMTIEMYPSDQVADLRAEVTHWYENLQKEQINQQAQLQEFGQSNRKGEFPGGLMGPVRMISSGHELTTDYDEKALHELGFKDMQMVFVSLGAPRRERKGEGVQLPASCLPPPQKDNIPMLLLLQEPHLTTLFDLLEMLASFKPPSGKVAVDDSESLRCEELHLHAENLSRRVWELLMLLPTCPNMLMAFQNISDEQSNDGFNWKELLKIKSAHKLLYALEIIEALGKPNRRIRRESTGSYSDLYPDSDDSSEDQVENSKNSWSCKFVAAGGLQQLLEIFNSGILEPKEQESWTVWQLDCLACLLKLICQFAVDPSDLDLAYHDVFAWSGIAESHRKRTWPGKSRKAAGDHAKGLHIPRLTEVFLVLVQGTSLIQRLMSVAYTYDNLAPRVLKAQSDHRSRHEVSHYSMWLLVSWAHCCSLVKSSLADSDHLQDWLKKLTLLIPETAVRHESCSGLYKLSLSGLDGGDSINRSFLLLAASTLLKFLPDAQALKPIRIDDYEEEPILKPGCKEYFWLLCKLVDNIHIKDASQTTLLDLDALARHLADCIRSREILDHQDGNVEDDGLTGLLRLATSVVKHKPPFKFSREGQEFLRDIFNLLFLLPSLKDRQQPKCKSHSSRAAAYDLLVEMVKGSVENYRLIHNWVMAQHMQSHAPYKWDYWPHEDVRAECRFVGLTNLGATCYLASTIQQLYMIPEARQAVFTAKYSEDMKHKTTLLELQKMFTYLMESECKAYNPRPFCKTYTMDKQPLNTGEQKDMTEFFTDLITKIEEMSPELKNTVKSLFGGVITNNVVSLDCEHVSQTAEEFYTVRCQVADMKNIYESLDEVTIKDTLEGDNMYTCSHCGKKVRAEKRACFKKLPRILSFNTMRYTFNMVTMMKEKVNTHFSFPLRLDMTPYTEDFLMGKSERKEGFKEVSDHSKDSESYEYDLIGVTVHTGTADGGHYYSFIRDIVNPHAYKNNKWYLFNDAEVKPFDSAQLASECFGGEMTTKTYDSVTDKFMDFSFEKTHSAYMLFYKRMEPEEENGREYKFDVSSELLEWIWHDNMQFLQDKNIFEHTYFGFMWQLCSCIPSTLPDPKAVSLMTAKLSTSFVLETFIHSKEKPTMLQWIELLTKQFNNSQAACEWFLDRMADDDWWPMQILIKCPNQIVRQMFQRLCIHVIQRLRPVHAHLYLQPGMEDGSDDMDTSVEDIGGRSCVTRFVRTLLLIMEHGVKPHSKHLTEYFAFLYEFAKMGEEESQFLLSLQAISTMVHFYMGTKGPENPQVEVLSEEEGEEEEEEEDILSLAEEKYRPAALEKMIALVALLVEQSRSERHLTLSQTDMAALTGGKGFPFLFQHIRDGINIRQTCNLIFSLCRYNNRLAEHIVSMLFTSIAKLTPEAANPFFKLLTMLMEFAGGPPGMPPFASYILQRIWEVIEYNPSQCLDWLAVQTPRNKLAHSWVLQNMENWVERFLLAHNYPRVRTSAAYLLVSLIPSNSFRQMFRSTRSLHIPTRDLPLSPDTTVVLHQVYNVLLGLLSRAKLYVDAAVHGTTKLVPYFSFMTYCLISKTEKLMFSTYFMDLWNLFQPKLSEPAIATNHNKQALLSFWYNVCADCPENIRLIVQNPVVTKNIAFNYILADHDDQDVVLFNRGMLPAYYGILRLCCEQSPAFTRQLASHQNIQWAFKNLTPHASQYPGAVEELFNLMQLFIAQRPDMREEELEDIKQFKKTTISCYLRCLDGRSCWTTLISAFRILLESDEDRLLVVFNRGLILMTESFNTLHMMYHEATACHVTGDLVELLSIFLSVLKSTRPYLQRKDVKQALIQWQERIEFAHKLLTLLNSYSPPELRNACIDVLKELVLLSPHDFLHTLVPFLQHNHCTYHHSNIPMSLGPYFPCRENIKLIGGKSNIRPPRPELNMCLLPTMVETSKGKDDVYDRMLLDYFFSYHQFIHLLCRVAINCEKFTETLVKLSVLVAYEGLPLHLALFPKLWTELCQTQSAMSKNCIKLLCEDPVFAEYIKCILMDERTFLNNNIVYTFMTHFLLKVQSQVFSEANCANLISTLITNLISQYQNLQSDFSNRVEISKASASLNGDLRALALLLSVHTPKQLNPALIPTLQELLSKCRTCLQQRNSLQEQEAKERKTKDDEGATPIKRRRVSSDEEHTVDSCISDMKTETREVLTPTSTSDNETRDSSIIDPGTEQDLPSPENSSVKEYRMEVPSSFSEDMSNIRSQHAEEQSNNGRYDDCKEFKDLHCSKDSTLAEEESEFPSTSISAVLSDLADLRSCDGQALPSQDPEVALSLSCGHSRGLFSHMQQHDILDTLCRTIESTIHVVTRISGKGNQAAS
In short: (§1)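 Triplicate samples of HEK293T lysate, 495 µg each, received fragment at 200 µM or vehicle for 3 h, followed by Biotin-Ahx-Ub-VS (0.5 µM final) for 1 h. After NeutrAvidin enrichment of labelled DUBs and LysC/trypsin digestion, peptides were run by diaPASEF LC-MS/MS. The values are average log2 fragment/vehicle ratios from global-median-normalised Spectronaut label-free quantities, tested by unpaired t-test on proteins having ≥2 unique peptides.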

USP36 = biological target: T1, USP36 (UniProt Q9P275)
T1 sequence (whole entry): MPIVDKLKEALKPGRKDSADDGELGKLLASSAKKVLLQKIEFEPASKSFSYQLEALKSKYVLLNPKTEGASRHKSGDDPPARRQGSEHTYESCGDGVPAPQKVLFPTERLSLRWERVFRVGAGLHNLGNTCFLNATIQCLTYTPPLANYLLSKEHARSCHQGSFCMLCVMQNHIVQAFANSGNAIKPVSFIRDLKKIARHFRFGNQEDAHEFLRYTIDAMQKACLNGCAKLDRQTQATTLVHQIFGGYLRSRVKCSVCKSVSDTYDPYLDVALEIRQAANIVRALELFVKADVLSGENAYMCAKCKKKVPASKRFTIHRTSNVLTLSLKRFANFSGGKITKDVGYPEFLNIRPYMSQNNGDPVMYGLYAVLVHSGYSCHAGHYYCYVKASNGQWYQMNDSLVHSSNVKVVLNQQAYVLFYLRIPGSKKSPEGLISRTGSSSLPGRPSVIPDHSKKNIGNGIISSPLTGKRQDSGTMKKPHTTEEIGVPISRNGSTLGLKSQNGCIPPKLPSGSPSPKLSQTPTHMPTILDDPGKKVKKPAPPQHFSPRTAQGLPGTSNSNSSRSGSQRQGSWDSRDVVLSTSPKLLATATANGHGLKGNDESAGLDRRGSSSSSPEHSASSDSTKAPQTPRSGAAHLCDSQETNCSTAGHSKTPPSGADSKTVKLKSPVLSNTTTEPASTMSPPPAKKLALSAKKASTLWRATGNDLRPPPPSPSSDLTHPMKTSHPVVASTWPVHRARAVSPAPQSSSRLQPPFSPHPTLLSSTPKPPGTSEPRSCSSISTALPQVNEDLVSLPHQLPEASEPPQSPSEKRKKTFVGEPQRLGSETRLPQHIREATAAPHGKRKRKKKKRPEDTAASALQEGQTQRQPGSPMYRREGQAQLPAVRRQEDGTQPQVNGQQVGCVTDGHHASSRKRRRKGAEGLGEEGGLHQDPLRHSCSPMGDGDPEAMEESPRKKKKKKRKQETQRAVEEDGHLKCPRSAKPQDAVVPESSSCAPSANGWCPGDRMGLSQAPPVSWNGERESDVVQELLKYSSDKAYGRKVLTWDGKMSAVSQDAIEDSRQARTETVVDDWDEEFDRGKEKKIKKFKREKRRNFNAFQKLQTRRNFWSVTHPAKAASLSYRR
In short: as §1

USP38 = biological target: T2, USP38 (UniProt Q8NB14)
T2 sequence (whole entry): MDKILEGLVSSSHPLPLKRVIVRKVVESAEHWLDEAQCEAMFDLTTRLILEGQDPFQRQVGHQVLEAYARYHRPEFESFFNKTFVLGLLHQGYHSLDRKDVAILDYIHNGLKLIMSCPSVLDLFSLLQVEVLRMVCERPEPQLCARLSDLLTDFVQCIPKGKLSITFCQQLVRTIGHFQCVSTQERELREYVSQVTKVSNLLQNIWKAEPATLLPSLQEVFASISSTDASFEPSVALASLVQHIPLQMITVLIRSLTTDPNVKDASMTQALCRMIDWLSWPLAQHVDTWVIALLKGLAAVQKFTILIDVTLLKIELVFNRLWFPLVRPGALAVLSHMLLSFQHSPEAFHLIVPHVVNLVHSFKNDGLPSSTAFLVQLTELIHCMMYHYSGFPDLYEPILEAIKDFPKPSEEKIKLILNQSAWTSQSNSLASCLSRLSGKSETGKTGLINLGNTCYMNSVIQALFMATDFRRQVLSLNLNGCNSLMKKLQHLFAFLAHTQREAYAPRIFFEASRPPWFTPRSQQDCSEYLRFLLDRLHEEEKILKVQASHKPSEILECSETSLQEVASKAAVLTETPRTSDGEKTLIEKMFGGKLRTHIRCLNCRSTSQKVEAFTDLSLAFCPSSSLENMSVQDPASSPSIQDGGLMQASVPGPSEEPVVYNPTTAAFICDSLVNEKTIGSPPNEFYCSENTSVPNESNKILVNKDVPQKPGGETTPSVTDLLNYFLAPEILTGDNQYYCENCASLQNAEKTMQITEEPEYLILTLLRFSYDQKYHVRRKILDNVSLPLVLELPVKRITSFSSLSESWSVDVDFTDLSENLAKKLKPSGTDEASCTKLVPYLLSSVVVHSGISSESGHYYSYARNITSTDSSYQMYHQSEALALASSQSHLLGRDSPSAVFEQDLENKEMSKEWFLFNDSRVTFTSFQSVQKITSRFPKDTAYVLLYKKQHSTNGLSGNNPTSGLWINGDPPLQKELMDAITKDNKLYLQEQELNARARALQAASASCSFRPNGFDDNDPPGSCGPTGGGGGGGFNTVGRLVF
In short: as §1

USP39 = biological target: T3, USP39 (UniProt Q53GS9)
T3 sequence (whole entry): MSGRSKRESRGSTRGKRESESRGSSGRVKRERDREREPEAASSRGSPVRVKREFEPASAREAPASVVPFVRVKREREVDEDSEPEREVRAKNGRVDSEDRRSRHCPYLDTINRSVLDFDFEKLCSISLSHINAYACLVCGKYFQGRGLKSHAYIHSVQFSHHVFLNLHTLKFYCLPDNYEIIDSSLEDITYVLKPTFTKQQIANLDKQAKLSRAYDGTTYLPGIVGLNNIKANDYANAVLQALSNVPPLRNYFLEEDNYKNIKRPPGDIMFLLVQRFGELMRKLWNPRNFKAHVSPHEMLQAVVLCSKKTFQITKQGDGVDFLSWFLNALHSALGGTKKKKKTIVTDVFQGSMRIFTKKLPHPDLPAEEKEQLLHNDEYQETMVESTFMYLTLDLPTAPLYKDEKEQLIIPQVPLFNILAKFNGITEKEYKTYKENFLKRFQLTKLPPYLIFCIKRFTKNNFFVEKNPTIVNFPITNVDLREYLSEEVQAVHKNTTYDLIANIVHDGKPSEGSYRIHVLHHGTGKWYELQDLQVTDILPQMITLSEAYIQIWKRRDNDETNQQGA
In short: as §1

USP4 = biological target: T4, USP4 (UniProt Q13107)
T4 sequence (whole entry): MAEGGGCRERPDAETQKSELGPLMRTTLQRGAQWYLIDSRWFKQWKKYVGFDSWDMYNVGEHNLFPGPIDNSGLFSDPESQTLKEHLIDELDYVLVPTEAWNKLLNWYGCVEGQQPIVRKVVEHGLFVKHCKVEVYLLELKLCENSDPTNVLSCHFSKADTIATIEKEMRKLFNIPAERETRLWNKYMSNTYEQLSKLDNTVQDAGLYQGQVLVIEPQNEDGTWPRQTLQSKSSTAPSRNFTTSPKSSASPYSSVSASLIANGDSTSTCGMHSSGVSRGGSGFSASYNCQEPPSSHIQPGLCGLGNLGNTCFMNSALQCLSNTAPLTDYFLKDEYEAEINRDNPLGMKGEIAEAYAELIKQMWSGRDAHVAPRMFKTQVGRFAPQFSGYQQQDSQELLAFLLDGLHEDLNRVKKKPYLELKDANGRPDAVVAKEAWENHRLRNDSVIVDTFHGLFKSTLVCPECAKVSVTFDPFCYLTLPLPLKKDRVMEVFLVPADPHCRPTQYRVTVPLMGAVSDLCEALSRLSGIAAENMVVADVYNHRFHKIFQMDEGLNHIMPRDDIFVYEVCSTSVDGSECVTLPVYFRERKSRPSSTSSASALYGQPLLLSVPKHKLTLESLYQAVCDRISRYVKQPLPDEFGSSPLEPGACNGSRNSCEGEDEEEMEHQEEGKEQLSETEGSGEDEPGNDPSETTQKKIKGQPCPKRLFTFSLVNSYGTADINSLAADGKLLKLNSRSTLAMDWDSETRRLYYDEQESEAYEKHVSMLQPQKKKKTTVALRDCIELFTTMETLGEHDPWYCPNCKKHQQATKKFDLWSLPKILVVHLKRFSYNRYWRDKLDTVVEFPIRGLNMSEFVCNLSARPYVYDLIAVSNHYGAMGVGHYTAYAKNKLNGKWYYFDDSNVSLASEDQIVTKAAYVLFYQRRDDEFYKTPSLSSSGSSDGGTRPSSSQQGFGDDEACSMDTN
In short: as §1

Measured: log2 ratio of Biotin-Ahx-Ub-VS probe labelling

CN(C)C(=O)c1ccc(CNC(=O)CCl)cc1
inactive: USP34 0.0263 | USP36 0.0235 | USP38 0.231 | USP39 0.0923 | USP4 0.059
